Among the data in PubChem BioAssay are composite z-score and z-score values, retold here.

The source made the active and inactive calls. Unless noted, no rule for the calls is given here.

Experiment [1] can be described thus: compounds binding Alexa647 anti-His antibody – biochemical, small-molecule microarray, 635 nm fluorescence, artefact control for SMM control protein annotation, primary screen (AID 1128).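 Also: score merges feature fluorescence with signal-to-noise for each printed compound spot.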 To be noted: higher = more signal.
Experiment [2] relates to Human papillomavirus type 1a E7 protein (residues 1-88). Briefly: HPV1a E7 small-molecule binders, primary screen, biochemical, small-molecule microarray, residues 1-88, 635 nm (AID 1129). The conditions noted are these: small-molecule microarray binding, fluorescence 635 nm; higher = more signal.
The target of experiment [3] is Focal adhesion kinase 1 (Homo sapiens) (UniProt Q05397). The experiment is described as follows: PTK2 protein binding on printed compound slides – biochemical, small-molecule microarray, 635/667 nm fluorescence, BSA, DTT, primary screen (AID 1130).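 Also: composite of spot emission at 667 nm and signal to noise over triplicate slides.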 The conditions noted are these: 635 nm fluorescence, higher = more signal.
The test system of experiment [4] is Fibrinogen (Alexa647-labelled). The experiment is described as follows: Alexa647-fibrinogen binding to printed small molecules – biochemical, small-molecule microarray, 635/667 nm fluorescence, artefact control for SMM control-protein annotation, profiling panel (AID 1131).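 Also: z-score merges 667 nm fluorescence with per-spot signal-to-noise over triplicate slides.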 To be noted: fibrinogen-A647 binding fluorescence, higher = more signal.
The target of experiment [5] is Follistatin (Homo sapiens) (UniProt P19883). The experiment is described as follows: FST protein binding to printed compounds – biochemical, small-molecule microarray, 635/667 nm fluorescence, primary screen (AID 1132). To be noted: 635 nm fluorescence, higher = more signal.
For experiment [6], the target named is Fibroblast growth factor 2 (Homo sapiens) (UniProt P09038). The experiment is described as follows: basic fibroblast growth factor binding to printed compounds – biochemical, small-molecule microarray, 635/667 nm fluorescence, primary screen (AID 1133). To be noted: FGF2, fluorescence 635/667, higher = more signal.
Experiment [7] in a line: JC-1 mitochondrial potential readout, lung cancer cells – cell-based, A549, JC-1 fluorescence, basal, 24 h, 100 nL, profiling panel (AID 1138).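 Also: A549 lung adenocarcinoma cells under basal conditions with no added stimulus; test concentration not given here.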 To be noted: higher = more signal.
Experiment [8] deals with Lefty1. The experiment is described as follows: Lefty1 protein binding to printed compounds – biochemical, small-molecule microarray, 635/667 nm fluorescence, primary screen (AID 1139). The conditions noted are these: fluorescence 635/667, higher = more signal.
In experiment [9] the test system is wheat germ agglutinin (Triticum aestivum), Alexa647-labelled. Briefly: Alexa647-WGA lectin binding to printed small molecules – biochemical, small-molecule microarray, 635/667 nm fluorescence, artefact control for SMM control-protein annotation, profiling panel (AID 1140).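 Also: score merges 667 nm feature emission with signal to noise over triplicate slides.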 The conditions noted are these: WGA-A647 binding, 635 nm fluorescence, higher = more signal.

Experiment [10] addresses Luciferin 4-monooxygenase (Photinus pyralis) (UniProt P08659). The experiment is described as follows: inhibition of purified Photinus pyralis luciferase – biochemical, luminescence, purified enzyme, 2006 set, primary screen (AID 1141).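 Also: cell-free assay with purified firefly luciferase at 100 ng per well in PBS; test concentration not given here.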 The conditions noted are these: purified firefly luciferase, SteadyGlo luminescence, 30 min; higher = more signal, called active from +8 up or from −8 down.

In experiment [11] the test system is Wnt5a (protein binding on small-molecule microarray). The experiment is described as follows: small molecules binding Wnt5a protein – biophysical, small-molecule microarray, 635/667 nm fluorescence, primary screen (AID 1142).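 Also: fluorescence read at 667 nm with signal to noise per printed feature.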 The conditions noted are these: 635 nm fluorescence, higher = more signal.
The nature of experiment [12]: ATP-based viability of Huh7 replicon cells – cell-based, CellTiter-Glo luminescence, basal, 48 h, cytotoxicity control for HCV replication inhibitor project, primary screen (AID 1143).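 Also: Huh7 hepatoma cells carrying a hepatitis C replication reporter with no stimulus; test concentration not given here.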 The conditions noted are these: higher = more signal, called active from +8 up or from −8 down. On the technique in general: In antiviral work, replicon cells carry a viral genome segment that copies itself.

The nature of experiment [13]: Pseudomonas biofilm growth suppression – PAO1 strain, BacTiter-Glo luminescence, LB-PBS, primary screen (AID 1144). To be noted: P. aeruginosa PAO1 biofilm, 12 h, higher = more signal.
A short description of experiment [14]: basal CRE-LacZ reporter activity in PC12 – cell-based, unstimulated, primary screen (AID 1145). The conditions noted are these: no forskolin, luminescence, 4.5 h, higher = more signal, called active from +8 up or from −8 down.
Experiment [15] in a line: forskolin-driven CRE-LacZ activity in PC12 – cell-based, CRE-LacZ reporter, forskolin-stimulated, primary screen (AID 1146).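 Also: PC12 cells with 6xCRE LacZ reporter stimulated by forskolin 10 µM; beta-galactosidase reporter signal reflecting CREB driven transcription.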 The conditions noted are these: luminescence, 4.5 h, higher = more signal, called active from +8 up or from −8 down.
Experiment [16] addresses Streptavidin (Streptomyces avidinii) (UniProt P22629). Briefly: compounds binding control protein streptavidin – biophysical, small-molecule microarray, 635/667 nm fluorescence, artefact control for SMM compound annotation, primary screen (AID 1147).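 Also: signal reflects streptavidin binding to arrayed compounds as a control protein.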 The conditions noted are these: higher = more signal.
The nature of experiment [17]: probe aInhba binding on compound microarray – biochemical, small-molecule microarray, 635/667 nm fluorescence, primary screen (AID 1148).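 Also: score merges 667nm spot fluorescence with signal-to-noise for antibody binding to printed compounds.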 To be noted: higher = more signal.
The target in experiment [18] is Torsin-1A (Homo sapiens) (UniProt O14656). The experiment is described as follows: TOR1A wild-type binding on microarray – cell lysate, small-molecule microarray, lysate, 635/667 nm, primary screen (AID 1149). The conditions noted are these: COS7 hTOR1A-WT lysate, 635 nm fluorescence, higher = more signal.
Experiment [19] shares this target. The experiment is described as follows: torsin A mutant lysate binding on microarrays – cell lysate, small-molecule microarray, COS7 lysate, 635/667 nm fluorescence, primary screen (AID 1150).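 Also: score pools 667 nm emission and signal to noise measuring lysate protein binding.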 The conditions noted are these: COS7 hTOR1A mutant lysate, 635 nm fluorescence, higher = more signal.
Experiment [20] concerns Sonic hedgehog protein (Shh). The experiment is described as follows: Sonic hedgehog microarray binding compounds – biochemical, small-molecule microarray, 635/667 nm fluorescence, primary screen (AID 1151).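 Also: Shh protein binding to compounds spotted on small-molecule microarray slides; score combines spot fluorescence intensity with signal-to-noise across triplicate slides.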 To be noted: 635 nm fluorescence, higher = more signal.

Fibroblast growth factor 2 (Homo sapiens), sequence (P09038 whole entry, looked up): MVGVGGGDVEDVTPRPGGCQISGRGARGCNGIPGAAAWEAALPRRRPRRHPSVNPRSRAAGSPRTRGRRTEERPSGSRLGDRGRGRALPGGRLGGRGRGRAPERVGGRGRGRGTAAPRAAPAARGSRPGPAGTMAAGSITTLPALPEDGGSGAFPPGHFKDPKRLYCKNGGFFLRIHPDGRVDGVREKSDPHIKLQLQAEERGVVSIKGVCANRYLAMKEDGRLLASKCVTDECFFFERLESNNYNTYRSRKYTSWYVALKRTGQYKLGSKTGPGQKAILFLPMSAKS
Luciferin 4-monooxygenase (Photinus pyralis), sequence (P08659 whole entry, looked up): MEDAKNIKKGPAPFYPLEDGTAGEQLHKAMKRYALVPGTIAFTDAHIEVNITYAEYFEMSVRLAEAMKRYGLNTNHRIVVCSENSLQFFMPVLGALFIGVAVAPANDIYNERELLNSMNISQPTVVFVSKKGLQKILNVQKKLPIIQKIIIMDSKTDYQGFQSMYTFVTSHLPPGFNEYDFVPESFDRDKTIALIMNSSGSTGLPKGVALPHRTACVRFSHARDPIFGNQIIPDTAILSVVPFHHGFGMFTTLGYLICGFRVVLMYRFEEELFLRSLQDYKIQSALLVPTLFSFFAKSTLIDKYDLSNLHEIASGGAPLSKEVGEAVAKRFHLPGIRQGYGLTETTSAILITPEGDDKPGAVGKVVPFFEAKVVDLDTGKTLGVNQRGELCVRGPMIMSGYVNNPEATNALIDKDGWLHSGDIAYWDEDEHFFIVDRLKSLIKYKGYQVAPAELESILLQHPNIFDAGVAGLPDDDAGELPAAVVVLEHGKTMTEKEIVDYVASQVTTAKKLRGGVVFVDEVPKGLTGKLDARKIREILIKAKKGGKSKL
Focal adhesion kinase 1 (Homo sapiens), sequence (Q05397 whole entry, looked up): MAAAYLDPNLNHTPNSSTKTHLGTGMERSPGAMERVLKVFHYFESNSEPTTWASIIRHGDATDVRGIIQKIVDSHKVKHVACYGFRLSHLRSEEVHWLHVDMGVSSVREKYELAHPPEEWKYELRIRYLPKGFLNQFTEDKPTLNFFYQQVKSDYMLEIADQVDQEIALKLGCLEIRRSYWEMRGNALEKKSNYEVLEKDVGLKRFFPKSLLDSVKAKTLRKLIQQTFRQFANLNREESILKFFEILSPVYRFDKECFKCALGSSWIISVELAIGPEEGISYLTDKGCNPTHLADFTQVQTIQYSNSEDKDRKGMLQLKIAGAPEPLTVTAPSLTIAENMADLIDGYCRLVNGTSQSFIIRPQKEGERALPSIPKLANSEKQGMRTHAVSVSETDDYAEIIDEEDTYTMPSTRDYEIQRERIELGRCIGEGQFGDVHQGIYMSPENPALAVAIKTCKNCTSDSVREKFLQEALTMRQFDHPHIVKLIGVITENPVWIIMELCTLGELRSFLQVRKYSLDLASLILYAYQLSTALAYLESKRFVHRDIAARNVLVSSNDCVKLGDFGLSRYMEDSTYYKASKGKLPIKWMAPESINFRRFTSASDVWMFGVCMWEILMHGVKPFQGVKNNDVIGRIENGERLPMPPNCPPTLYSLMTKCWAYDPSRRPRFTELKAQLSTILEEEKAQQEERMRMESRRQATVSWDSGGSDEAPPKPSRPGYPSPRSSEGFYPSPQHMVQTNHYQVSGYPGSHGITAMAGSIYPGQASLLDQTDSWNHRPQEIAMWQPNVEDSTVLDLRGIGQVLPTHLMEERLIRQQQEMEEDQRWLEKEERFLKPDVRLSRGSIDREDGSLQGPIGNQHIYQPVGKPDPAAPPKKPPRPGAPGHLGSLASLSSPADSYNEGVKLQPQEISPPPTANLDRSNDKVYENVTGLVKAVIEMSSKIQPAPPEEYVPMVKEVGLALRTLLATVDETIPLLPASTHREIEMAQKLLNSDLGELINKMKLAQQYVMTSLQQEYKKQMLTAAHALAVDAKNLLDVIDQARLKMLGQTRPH
Follistatin (Homo sapiens), sequence (P19883 whole entry, looked up): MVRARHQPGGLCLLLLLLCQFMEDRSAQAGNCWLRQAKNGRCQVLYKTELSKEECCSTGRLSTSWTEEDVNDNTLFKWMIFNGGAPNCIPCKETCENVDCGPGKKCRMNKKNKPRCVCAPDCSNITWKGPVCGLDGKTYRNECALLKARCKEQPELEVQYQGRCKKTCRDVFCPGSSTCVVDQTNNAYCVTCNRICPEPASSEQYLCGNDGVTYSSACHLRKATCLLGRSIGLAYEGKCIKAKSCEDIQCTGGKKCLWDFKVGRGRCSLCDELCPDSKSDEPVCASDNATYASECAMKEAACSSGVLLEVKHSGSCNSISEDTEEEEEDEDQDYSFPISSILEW
Torsin-1A (Homo sapiens), sequence (O14656 whole entry, looked up): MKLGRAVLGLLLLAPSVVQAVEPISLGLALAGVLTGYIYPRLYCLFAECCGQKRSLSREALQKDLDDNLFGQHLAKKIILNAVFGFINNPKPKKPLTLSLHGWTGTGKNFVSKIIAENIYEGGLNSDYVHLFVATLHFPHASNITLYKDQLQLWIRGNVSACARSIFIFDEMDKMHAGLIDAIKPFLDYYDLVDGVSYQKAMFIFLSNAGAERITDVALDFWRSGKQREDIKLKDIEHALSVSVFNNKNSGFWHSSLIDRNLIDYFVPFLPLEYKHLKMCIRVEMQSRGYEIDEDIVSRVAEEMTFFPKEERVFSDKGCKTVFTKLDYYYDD
Streptavidin (Streptomyces avidinii), sequence (P22629 whole entry, looked up): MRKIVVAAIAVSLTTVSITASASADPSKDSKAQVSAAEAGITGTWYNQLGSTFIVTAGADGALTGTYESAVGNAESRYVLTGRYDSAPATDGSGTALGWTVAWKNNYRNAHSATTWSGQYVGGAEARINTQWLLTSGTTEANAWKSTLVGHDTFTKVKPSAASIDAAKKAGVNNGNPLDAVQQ

`O=C(N1CCOCC1)[C@@]1(CCS(=O)(=O)c2ccccc2)N=C(c2ccc(OCCCO)cc2)O[C@H]1c1ccccc1`: the composite z-score came out at 3.23 in experiment [1]; 1.25 in experiment [2]; 0.919 in experiment [3]; 1 in experiment [4]; 1.25 in [5]; 0.162 in [6]. For the same molecule, the composite z-score in [8] is -0.415; in experiment [9] it was 1.29; in experiment [11] it was 0.465; in [16], 2.39; in experiment [17] it was 0.3; in experiment [18] it was 0.411. For the same molecule, the composite z-score was 0.767 in experiment [19] and -0.514 in [20]. The z-score in experiment [7] is 0.584; in experiment [10], -0.0763 (inactive); in experiment [12], -1.48 (inactive); in experiment [13], 0.201 (inactive); in [14], 0.0127 (inactive); in experiment [15], -0.0526 (inactive).

On to `Cc1ccc(N2C(=O)c3ccccc3[C@](C)(C(=O)NCc3ccccc3)[C@@H]2c2ccc(CO)cc2)nc1`, for which the composite z-score was 2.31 in [1]; -0.27 in [2]; 0.771 in experiment [3]; -0.887 in experiment [4]; 1.31 in experiment [5]; 0.464 in [6]. The composite z-score in experiment [8] is -0.0828; in experiment [9], 0.0023; in experiment [11] it was 0.135; in experiment [16], 0.0831; in experiment [17] it was 0.0561; in [18], 0.197. The composite z-score in experiment [19] is 0.185; in experiment [20], 0.547. Besides, the z-score is -0.425 in experiment [7]; -1.1 (inactive) in experiment [10]; -2.21 (inactive) in experiment [12]; 0.493 (inactive) in experiment [13]; 0.351 (inactive) in [14]; -1.32 (inactive) in [15].

On to `C[C@@H]1ON(c2ccc(I)cc2)[C@H](c2ccc(OC(=O)OC(C)(C)C)cc2)[C@H]1C(=O)N1C(=O)OC[C@H]1Cc1ccccc1`, for which the composite z-score in experiment [1] was 0.955; in [2] it was 1.13; in [3] it was -0.0457; in experiment [4], 0.966; in experiment [5] it was 0.61; in experiment [6], 0.255. Besides, the composite z-score in experiment [8] was 0.445; in [9], 0.348; in [11], 0.0472; in [16], 0.573; in [17], -0.0468; in experiment [18], 0.0475. Also, the values for the composite z-score in experiment [19] and in [20] were 0.624 and 0.639, respectively. Further, the z-score was 0.386 in experiment [7]; -0.695 (inactive) in [10]; -1.32 (inactive) in experiment [12]; -0.829 (inactive) in experiment [13]; -0.415 (inactive) in [14]; -0.642 (inactive) in [15].

As for `CN(C)C(=O)[C@@]1(CCC(=O)OC(C)(C)C)N=C(c2ccc(OCCCO)cc2)O[C@H]1c1ccccc1CN=[N+]=[N-]`, the composite z-score in experiment [1] was 2.38; in experiment [2] it was 1.17; in [3], 0.821; in experiment [4] it was 1.01; in experiment [5], 1.29; in [6], 0.512. Further, the composite z-score in [8] is -0.597; in experiment [9], 1.05; in experiment [11], 0.281; in [16], 0.457; in [17], 0.0857; in [18], 0.946. For the same molecule, the results for the composite z-score in experiment [19] and in experiment [20] were 1.99 and -0.733, respectively. The z-score in [7] was 0.123; in experiment [10] it was -0.659 (inactive); in experiment [12], -0.292 (inactive); in [13], -0.0794 (inactive); in experiment [14], 0.148 (inactive); in [15], 0.27 (inactive).

`COc1ccc([Si](C)(C)[C@@H]2[C@@H](CCn3cc([C@H](O)c4ccccc4)nn3)O[C@]3(C(=O)N(Cc4cccc(N5C(=O)c6cccc7cccc5c67)c4)c4ccccc43)[C@H]2C)cc1`: the composite z-score in experiment [1] was 0.195; in experiment [2], -0.34; in [3] it was -0.426; in [4], -0.759; in experiment [5] it was -0.0585; in experiment [6], -0.758. Also, the composite z-score is 0.199 in [8]; -0.228 in experiment [9]; -0.537 in [11]; -0.0465 in [16]; -0.0963 in experiment [17]; -1.06 in experiment [18]. Besides, the figures for the composite z-score in experiment [19] and in [20] were -0.526 and 0.454, respectively. Besides, the z-score in [7] is 0.794; in experiment [10], 0.148 (inactive); in experiment [12], -3.34 (inactive); in [13] it was 0.692 (inactive); in experiment [14] it was 0.0031 (inactive); in [15] it was 0.471 (inactive).
